Reference: PubChem BioAssay (Tox21)
Inconclusive results are not listed. Activity calls are given as the source filed them. Unless noted, the call rests on the fitted dose curve; in most records, active means well fitted curve in the direction sought with a large enough effect in the repeat runs; inconclusive means weak or mixed curves; inactive means no such curve, though single readings can be large; an effect the other way counts as inactive or inconclusive.

Tests used:
[1] = qHTS assay to identify small molecule agonists of the peroxisome proliferator-activated receptor delta (PPARd) signaling pathway - cell viability counter screen (AID 743211); further: nearly all actives have a fitted effect of over 55% in size
In short: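 Tox21 library compounds, delivered in DMSO, were incubated 17 h with PPARd-bla HEK293H cells; cytotoxicity was taken from CellTiter-Glo luminescence read 30 min after reagent addition.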

[2] = qHTS assay to identify small molecule agonists of the farnesoid-X-receptor (FXR) signaling pathway - cell viability counter screen (AID 743218); further: nearly all actives have a fitted effect of over 45% in size
In short: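 Cytotoxicity counter-screen run in parallel, same wells: FXR-UAS-bla HEK 293T cells dosed 16 h at 37 C, viability read by CellTiter-Glo luminescence after 30 min at room temperature.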

[3] = target: Vitamin D3 receptor (Homo sapiens) (UniProt P11473); test: qHTS assay to identify small molecule antagonists of the vitamin D receptor (VDR) signaling pathway (AID 743223; active means well fitted inhibition curve with a large enough effect in the signal ratio in the repeat runs, not every such curve was filed as active; the % refers to the signal ratio)
Vitamin D3 receptor (Homo sapiens), sequence (P11473 whole entry, looked up): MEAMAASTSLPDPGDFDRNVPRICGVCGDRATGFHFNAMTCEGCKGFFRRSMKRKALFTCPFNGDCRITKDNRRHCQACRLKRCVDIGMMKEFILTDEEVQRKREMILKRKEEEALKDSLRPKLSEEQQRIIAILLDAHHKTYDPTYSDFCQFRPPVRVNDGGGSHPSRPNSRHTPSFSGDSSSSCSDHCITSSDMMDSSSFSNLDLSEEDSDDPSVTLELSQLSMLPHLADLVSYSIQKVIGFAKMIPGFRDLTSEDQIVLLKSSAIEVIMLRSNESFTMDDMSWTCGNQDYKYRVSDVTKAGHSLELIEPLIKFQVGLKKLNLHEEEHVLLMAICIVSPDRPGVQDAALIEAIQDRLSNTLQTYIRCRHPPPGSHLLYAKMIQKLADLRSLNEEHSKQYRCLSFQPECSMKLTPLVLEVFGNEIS
In short: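 Quantitative HTS in VDR-bla reporter cells stimulated with 1alpha,25-dihydroxyvitamin D3, 3 nM final. Compound exposure 16 h, 37C, 5% CO2. Read-out: beta-lactamase FRET substrate fluorescence, 2 h RT.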

[4] = qHTS assay to identify small molecule agonists of the vitamin D receptor (VDR) signaling pathway - cell viability counter screen (AID 743224); further: series mostly up to about 63 µM; nearly all actives have a fitted effect of over 50% in size
In short: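 Viability is measured in the same wells as the VDR-bla reporter assay: after 16 h compound treatment and 2 h substrate loading, CellTiter-Glo is added and luminescence read 30 min later.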

[5] = qHTS assay to identify small molecule antagonists of the vitamin D receptor (VDR) signaling pathway - cell viability counter screen (AID 743225); further: nearly all actives have a fitted effect of over 50% in size
In short: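 Same-well multiplex: following 16 h treatment of HEK 293T cells carrying a UAS-driven beta-lactamase reporter with compound and agonist (3 nM final), and a 2 h FRET substrate step, CellTiter-Glo was added and luminescence read after 30 min.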

[6] = qHTS assay to identify small molecule agonists of the NFkB signaling pathway (AID 1159509; active means well fitted curve in the direction sought with a large enough effect in the signal ratio in the repeat runs, not every such curve was filed as active; the % refers to the signal ratio; further: series mostly up to about 61 µM)
In short: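 NFkB-bla ME-180 cells carry a beta-lactamase reporter under an NF-kB response element. They were plated overnight, then exposed to compounds for 5 h at 37 C. Read-out is LiveBLAzer FRET after 1.5 hr at room temperature (405 nm excitation; 460/530 nm emission).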

[7] = qHTS assay to identify small molecule agonists of the NFkB signaling pathway - cell viability counter screen (AID 1159515; calls by dose curve; further: series mostly up to about 61 µM; nearly all actives have a fitted effect of over 55% in size)
In short: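 Multiplexed viability readout: after the 5 hr compound exposure and 1.5 hr FRET substrate step, CellTiter-Glo reagent went into the same NFkB-bla ME-180 wells; ATP luminescence was measured after 30 min at room temperature.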

[8] = qHTS assay to identify small molecule agonists of the endoplasmic reticulum stress response signaling pathway (AID 1159516; active means well fitted activation curve with a large enough effect in the signal ratio in the repeat runs, not every such curve was filed as active; the % refers to the signal ratio)
In short: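 Tox21 10K library screened in quantitative HTS format on ESRE-bla HeLa cells, a beta-lactamase reporter under ER stress response element control; 5 hr treatment, FRET read.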

[9] = qHTS assay to identify small molecule antagonists of the retinoid-related orphan receptor gamma (ROR-gamma) signaling pathway - cell viability counter screen (AID 1159520); further: nearly all actives have a fitted effect of over 50% in size
In short: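 Tet-on ROR gamma CHO cells were given compounds for 2 hr, then doxycycline hyclate at 1 uM final, and incubated 16 hr at 37 C. Viability was measured as ATP content by CellTiter-Glo luminescence.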

[10] = target: Nuclear receptor ROR-gamma (Homo sapiens) (UniProt P51449); test: qHTS assay to identify small molecule antagonists of the retinoid-related orphan receptor gamma (ROR-gamma) signaling pathway (AID 1159521;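 further: CHO cells with doxycycline inducible ROR-gamma driving an RORE luciferase reporter; top concentration of the series differs between compounds; nearly all actives have a fitted effect of over 50% in size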)
In short: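 Inducible-expression reporter assay: doxycycline (1 uM final) switched on RORγ in CHO cells bearing a ROR response element-luciferase construct, with test compounds present from 2 h beforehand. Decreased luminescence after 16 h defined antagonist activity.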

[11] = qHTS assay to identify small molecule agonists of the AP-1 signaling pathway - cell viability counter screen (AID 1159525; calls by dose curve; further: nearly all actives have a fitted effect of over 55% in size)
In short: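 AP-1-bla ME-180 cells in Opti-MEM with 0.5% dialyzed FBS, compound exposure 5 h at 37 C in 15-point titration. Viability read in the same wells as ATP content by CellTiter-Glo luminescence, normalised to tetra-n-octylammonium bromide and DMSO controls.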

[12] = qHTS assay to identify small molecule agonists of the AP-1 signaling pathway (AID 1159526; calls by dose curve)
[13] = target: Peroxisome proliferator-activated receptor delta (Homo sapiens) (UniProt Q03181); test: qHTS assay to identify small molecule agonists of the peroxisome proliferator-activated receptor delta (PPARd) signaling pathway (AID 743212; calls by dose curve)
Peroxisome proliferator-activated receptor delta (Homo sapiens), sequence (Q03181 whole entry, looked up): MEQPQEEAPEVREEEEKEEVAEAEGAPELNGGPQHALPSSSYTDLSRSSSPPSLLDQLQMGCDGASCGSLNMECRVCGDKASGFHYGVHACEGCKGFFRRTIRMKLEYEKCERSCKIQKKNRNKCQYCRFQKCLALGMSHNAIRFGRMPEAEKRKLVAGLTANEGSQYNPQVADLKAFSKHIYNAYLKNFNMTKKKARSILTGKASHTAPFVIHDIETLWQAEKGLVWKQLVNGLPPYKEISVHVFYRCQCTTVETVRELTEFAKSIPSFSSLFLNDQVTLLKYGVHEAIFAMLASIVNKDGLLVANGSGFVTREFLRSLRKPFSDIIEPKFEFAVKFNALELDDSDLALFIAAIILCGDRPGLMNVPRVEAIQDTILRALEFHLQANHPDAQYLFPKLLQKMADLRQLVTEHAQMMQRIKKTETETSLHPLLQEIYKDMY
In short: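 GeneBLAzer UAS-bla HEK293H cells carrying a PPARδ construct were exposed to compounds at 37 °C. Beta-lactamase activity was read by FRET fluorescence after 2 h at room temperature with LiveBLAzer B/G substrate.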

[14] = qHTS assay to identify small molecule antagonists of the peroxisome proliferator-activated receptor delta (PPARd) signaling pathway - cell viability counter screen (AID 743213); further: nearly all actives have a fitted effect of over 50% in size
In short: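 PPARd-bla HEK293H cells (3000/well) got compound plus 300 nM L165041 agonist for 17 h at 37 C. Viability in the same wells came from CellTiter-Glo luminescence after 30 min at room temperature.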

[15] = target: Peroxisome proliferator-activated receptor delta (Homo sapiens) (UniProt Q03181); test: qHTS assay to identify small molecule antagonists of the peroxisome proliferator-activated receptor delta (PPARd) signaling pathway (AID 743215; active means well fitted inhibition curve with a large enough effect in the signal ratio in the repeat runs, not every such curve was filed as active; the % refers to the signal ratio;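 further: cells stimulated with agonist L165041 at 300 nM final during compound exposure; series mostly up to about 62 µM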)
In short: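 Inhibition of L165041-driven (300 nM final) PPARd signaling is scored in HEK293H UAS-bla cells. Exposure lasts 17 h at 37 C; beta-lactamase activity is then read by FRET substrate fluorescence after 2 h at room temperature.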

[16] = qHTS assay to identify small molecule antagonists of the farnesoid-X-receptor (FXR) signaling pathway - cell viability counter screen (AID 743221; active means well fitted cell-killing curve with a large enough effect in the repeat runs, not every such curve was filed as active; further: nearly all actives have a fitted effect of over 50% in size)
In short: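 Cytotoxicity is taken from ATP luminescence (CellTiter-Glo, 30 min, room temperature) in FXR-bla HEK 293T cells previously incubated 16 h at 37 C with compound and chenodeoxycholic acid at 50 uM final.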

[17] = target: Vitamin D3 receptor (Homo sapiens) (UniProt P11473); test: qHTS assay to identify small molecule agonists of the vitamin D receptor (VDR) signaling pathway (AID 743222; calls by dose curve)
In short: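 Quantitative HTS agonist-mode screen: compounds in DMSO were pin-transferred onto VDR-bla cells and incubated 16 h at 37C, 5% CO2. Reporter activity was detected with LiveBLAzer B/G FRET substrate after 2 h at room temperature.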

[18] = target: Bile acid receptor (Homo sapiens) (UniProt Q96RI1); test: qHTS assay to identify small molecule agonists of the farnesoid-X-receptor (FXR) signaling pathway (AID 743220; active means well fitted activation curve with a large enough effect in the signal ratio in the repeat runs, not every such curve was filed as active; the % refers to the signal ratio)
Bile acid receptor (Homo sapiens), sequence (Q96RI1 whole entry, looked up): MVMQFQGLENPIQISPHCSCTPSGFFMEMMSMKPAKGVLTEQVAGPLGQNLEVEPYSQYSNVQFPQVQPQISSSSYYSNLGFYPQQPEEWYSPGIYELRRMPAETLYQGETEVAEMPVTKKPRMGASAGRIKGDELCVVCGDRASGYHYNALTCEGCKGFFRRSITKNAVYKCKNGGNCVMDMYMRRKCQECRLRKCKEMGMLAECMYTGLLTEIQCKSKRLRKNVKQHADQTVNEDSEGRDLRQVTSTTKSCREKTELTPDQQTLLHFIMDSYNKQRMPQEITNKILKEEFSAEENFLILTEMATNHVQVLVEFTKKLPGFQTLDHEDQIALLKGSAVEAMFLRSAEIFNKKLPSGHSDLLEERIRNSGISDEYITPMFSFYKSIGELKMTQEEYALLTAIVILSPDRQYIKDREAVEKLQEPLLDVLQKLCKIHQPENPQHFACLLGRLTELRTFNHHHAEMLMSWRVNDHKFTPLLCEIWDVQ
In short: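 Beta-lactamase reporter under UAS control in GeneBLAzer FXR HEK 293T cells (5000/well) measured with LiveBLAzer FRET substrate after 2 h at room temperature. Compound exposure lasted 16 h at 37C.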

[19] = target: Bile acid receptor (Homo sapiens) (UniProt Q96RI1); test: qHTS assay to identify small molecule antagonists of the farnesoid-X-receptor (FXR) signaling pathway (AID 743217; active means well fitted inhibition curve with a large enough effect in the signal ratio in the repeat runs, not every such curve was filed as active; the % refers to the signal ratio)
In short: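 Antagonist mode against 50 uM (final) chenodeoxycholic acid stimulation in FXR-bla HEK 293T cells, 16 h at 37 °C. Inhibition detected as reduced beta-lactamase activity via LiveBLAzer B/G FRET fluorescence after 2 h at room temperature.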

Measured: Potency

CC(C)C1CCC(C(=O)N[C@H](Cc2ccccc2)C(=O)O)CC1 (stereo partly drawn)
inactive: [1] | [2] | [3] | [4] | [5] | [6] | [7] | [8] | [9] | [10] | [11] | [12]

O=C1OC(=O)c2c(Br)c(Br)c(Br)c(Br)c21
inactive: [1] | [13] | [14] | [15] | [2] | [16] | [17] | [3] | [4] | [5] | [6] | [7] | [8] | [9] | [11] | [12]

CC(C)N=C=NC(C)C
inactive: [1] | [14] | [16] | [3] | [5] | [6] | [7] | [8] | [9] | [10] | [11] | [12]

Nc1nc(-c2ccc([N+](=O)[O-])cc2)cs1
inactive: [1] | [2] | [18] | [16] | [5] | [6] | [7] | [8] | [9] | [10] | [11] | [12]

Cc1ccc(Nc2c(F)cccc2Cl)c(CC(=O)O)c1
inactive: [1] | [19] | [2] | [18] | [16] | [4] | [5] | [6] | [7] | [8] | [9] | [10] | [11] | [12]

O=C(O)CO
inactive: [1] | [14] | [16] | [17] | [4] | [5] | [6] | [7] | [8] | [9] | [10] | [11] | [12]

CC(=O)OCC1=C(C(=O)O)N2C(=O)[C@@H](NC(=O)CSc3ccncc3)[C@H]2SC1
inactive: [1] | [14] | [19] | [2] | [4] | [6] | [7] | [8] | [9] | [10] | [11]

O=S(=O)(Cl)c1c(Cl)cccc1Cl
inactive: [1] | [13] | [14] | [15] | [2] | [16] | [4] | [5] | [6] | [7] | [8] | [9] | [11] | [12]

Nc1c(Cl)cc(Cl)cc1[N+](=O)[O-]
inactive: [1] | [13] | [14] | [2] | [16] | [17] | [4] | [5] | [6] | [7] | [8] | [9] | [11] | [12]

CCSC(=O)N(CC)CC
inactive: [1] | [13] | [14] | [15] | [2] | [17] | [3] | [4] | [5] | [6] | [7] | [8] | [9] | [11] | [12]
